# BCR signal inh: blocks chronic active B-cell receptor signaling; AID 493014; hit rate 0.05% among 340,000; Potency, µM (doses to about 46.1 µM), inactives show at the top dose activity change, negative = inhibition, actives largely listed as inhibitors; ABC-DLBCL IkBa-CBG/CBR reporter, luminescence ratio, 4 h; active = well fitted inhibition curve with a large enough effect in the signal ratio, with a control signal flat, not every such curve was filed as active; inconclusive = small, poorly fitted or top-dose-only effect, or effect the other way, or a change in a side signal; the % refers to the signal ratio;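 note: potency is the fitted concentration of half-maximal effect; plate controls were basal doxycycline-induced cells for no effect and cells given 10 µM MG132 for full effect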
#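 Concentration-response series (up to 46 uM) were applied to TMD8 dual-reporter cells for 4 h at 37C with doxycycline. Green/red ratio, after filter-overlap correction, defined %Activity; red signal alone was normalised to basal cells and zero luminescence.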
# RORg inh: blocks mouse ROR gamma transcriptional activity; P51450; Drosophila S2 Gal4-RORgamma UAS-luciferase reporter, 20 h; Potency, µM (doses to about 53.6 µM), for the others: top-dose activity change, negative = inhibition, most hits filed as inhibitors; hit rate 5.4% among 310,000; AID 2551; note: potency is the fitted concentration of half-maximal effect; % is set by controls: 0 for no effect and ±100 for the full control effect; nearly all actives have a fitted effect of over 60% in size
# Target sequence (P51450 whole entry, looked up, the tested form may be a part): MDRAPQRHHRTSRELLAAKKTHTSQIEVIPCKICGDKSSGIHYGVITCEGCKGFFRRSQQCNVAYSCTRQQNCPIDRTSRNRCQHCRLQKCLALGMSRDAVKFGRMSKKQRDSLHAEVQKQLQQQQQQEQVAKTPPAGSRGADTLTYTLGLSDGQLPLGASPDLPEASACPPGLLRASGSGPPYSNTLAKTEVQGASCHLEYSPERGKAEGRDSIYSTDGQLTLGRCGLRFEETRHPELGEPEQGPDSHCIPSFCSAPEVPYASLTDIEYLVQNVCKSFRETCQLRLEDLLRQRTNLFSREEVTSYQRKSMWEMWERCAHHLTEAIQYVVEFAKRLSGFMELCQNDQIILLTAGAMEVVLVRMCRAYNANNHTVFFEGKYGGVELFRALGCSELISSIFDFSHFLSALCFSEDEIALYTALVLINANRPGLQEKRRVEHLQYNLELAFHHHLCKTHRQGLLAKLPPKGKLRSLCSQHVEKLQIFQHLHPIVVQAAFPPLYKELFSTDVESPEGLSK
#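 ROR gamma transcriptional activity was tracked as Gal4-UAS luciferase output in stably transfected Drosophila Schneider cells, with compound added 1 hr before 700 uM copper sulfate induction and a 20 hr ambient-temperature incubation.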
# MCF10A rerep: inducers of DNA re-replication in MCF 10A breast cells; MCF 10A DNA re-replication, Hoechst nuclear intensity, 48 h; Potency, µM (doses to about 46.1 µM), without a hit: top-dose activity, positive = re-replication, usual class: activators; hit rate 2.9% among 350,000; note: potency is the fitted concentration of half-maximal effect; % of control where 0% means no effect; nearly all actives have a fitted effect of over 50% in size
# SW480 rerep: DNA re-replication induction in SW480 cells. SW480 DNA re-replication, Hoechst DNA content imaging, 48 h. Potency, µM (series often up to 46.1 µM), for inactives: top-dose re-replication activation, hits mostly activators. hit rate 1.8% among 340,000. AID 624297; note: potency is the fitted concentration of half-maximal effect; % of control where 0% means no effect; nearly all actives have a fitted effect of over 55% in size
#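 Hoechst fluorescence of nuclei (405 nm excitation, 500-530 nm emission) measured by plate-scanning imager after 48 hr compound exposure at 37 C; re-replication scored as increased number of nuclei with elevated intensity.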
# Gal4-VP16 FLuc: Gal4-VP16 reporter inhibition counter-screen | Drosophila S2 Gal4-VP16 UAS-luciferase, luminescence, 20 h | Potency, µM (titrated, usually from 53.6 µM), for inactives: at the highest dose activity, negative = inhibition, actives largely listed as inhibitors | hit rate 3.5% among 310,000 | AID 2546;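 note: Gal4-VP16 expression switched on by copper sulfate through the metallothionein promoter; potency is the fitted concentration of half-maximal effect; % is set by controls: 0 for no effect and ±100 for the full control effect; nearly all actives have a fitted effect of over 50% in size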
# Giardia killer: kills Giardia lamblia. activity change, % at 7.66 µM, hits read low. Giardia lamblia trophozoite viability. hit rate 0.15% among 340,000. AID 540267; in the data active = activity change below about -80%; inconclusive = between about -30% and that limit;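 note: parasites exposed to compound for two days anaerobically before the ATP read; % is set by controls: 0 for no effect and ±100 for the full control effect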
#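 Trophozoites 100 cells/well + cpd; 48 hrs, 37 deg C, anaerobic. ATPLite 1-Step added, 15-30 min RT, luminescence read (ATP-based viability).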
# An asterisk follows results filed as active; ? = inconclusive; nt = not tested or not shown; [ ] = another dose, or the depositor's remark. Shown are actives, neighbours in structure and some others; about 8.3% of the full set was active somewhere. Unless noted, calls come from the whole dose curve; as a rule, active = well fitted curve in the direction sought with a large enough effect; inconclusive = small, poorly fitted or top-dose-only effect, or another doubt; inactive = no such curve, though single readings can be large; an effect the other way counts as inactive or inconclusive.
SMILES,BCR signal inh,RORg inh,MCF10A rerep,SW480 rerep,Gal4-VP16 FLuc,Giardia killer
Cn1c(=O)c(/C=C/c2ccccc2)nc2ccccc21,-14%,?,12µM*,?,13%,?
CN(C)C(=S)N=c1ssc(=S)n1Cc1ccccc1,nt,nt,?,5.2µM*,nt,-4
C=C(C)C(=O)OCCO,nt,5%,nt,nt,-6%,nt
O=C(O)c1ccc(Cl)c(NCc2cccnc2)c1,0%,0%[1.91 µM],15%,17%[1.84 µM],2%,-9
O=C(CCCN1C(=O)/C(=C/c2ccc(F)cc2)SC1=S)NC1CCS(=O)(=O)C1 (stereo not drawn),?,4µM*,?,2%,18µM*,17
CC1CN(C(=O)c2ccc(Cl)c(S(=O)(=O)NCc3ccco3)c2)CC(C)O1 (stereo not drawn),0%,nt,-3%,-9%,nt,26
CCOC(=O)C1=C(C)N(c2ccc(Cl)cc2)C(=O)NC1c1cccc([N+](=O)[O-])c1 (stereo not drawn),1%,?,-2%,-16%,-8%,-4
COc1ccc(-c2nc3c(=O)n(C)c(=O)nc-3n(C)n2)cc1,nt,nt,nt,nt,nt,-99*
Brc1cccc(-c2nnco2)c1,3%,20µM*,9%,-8%,?,-17
CCOC(=O)c1ccc(-c2ccc(CO)o2)cc1,?,11µM*,4%,1%,?,4
Cc1ccccc1SCC(=O)NNC(=O)c1ccccc1O,?,-22%,-8%,13µM*,-9%,19
CC1Oc2ccccc2C=C1/C=N/NC(=O)c1ccccc1 (stereo not drawn),?,-15%,0%,0%,?,-9
CCOc1ccccc1N1CCN(Cc2cnc(-c3ccccc3)[nH]2)CC1,-25%,2%,7%,8%,9%,5
CCc1cccc(CC)c1NC(=S)NCCc1c(C)[nH]c2ccccc12,4%,?,?,?,7.1µM*,-7
Cc1ccc(NC(=O)Cn2ncc(Cl)c(Cl)c2=O)cc1S(=O)(=O)N1CCCCC1,?,nt,4.1µM*,8.2µM*,nt,7
C[C@@H]1CC=C[C@H]2[C@H]1C(=O)N(Cc1ccccc1)[C@H]2c1ccc2ccccc2c1/C=C/c1ccccc1,7%,-15%,?,?,0%,?
O=C(c1cccc(Cl)c1)N1CCC2CC1c1cc(N3CCOCC3)ccc12 (stereo not drawn),nt,nt,-32%,-49%,nt,11
COc1ccc(C(=O)/C=C/NCc2ccc(C)cc2)cc1,nt,nt,13µM*,21µM*,nt,-3
COc1cc(OC)cc(-c2c(-c3ccc(F)cc3)c3cc(-c4cccc5[nH]ccc45)ccc3n2C)c1,0%,nt,-2%,-7%,nt,-10
CC1CCCCC1NC(=O)CCCn1c(=S)[nH]c2ccccc2c1=O (stereo not drawn),0%,?,3%,-4%,12%,26
Cc1cc(=O)oc2cc(OCC(=O)N/N=C/c3cc([N+](=O)[O-])ccc3O)ccc12,25%,1.3µM*,7%,?,2.2µM*,8
O=C(N/N=C/c1cc([N+](=O)[O-])cc(Br)c1O)C12CC3CCC(CC(C3)C1)C2,?,5µM*,?,-4%,4µM*,16
COC1(C#CC2C=CC(OC(C)=O)C(COC(C)=O)O2)CCCCC1 (stereo not drawn),nt,25%[10 µM],nt,nt,9%[10 µM],nt
CCC/C(=N/NC(=O)c1csc(C)c1C)c1ccc(Cl)s1,?,16µM*,26%,5%,?,6
CN1CCC(NC(=O)c2cc(-c3cccc(Br)c3)nc3ccccc23)CC1,9%,?,9%,?,-8%,14
SMILES,BCR signal inh,RORg inh,MCF10A rerep,SW480 rerep,Gal4-VP16 FLuc,Giardia killer
Cc1c(Cl)cccc1NC(=S)N(CCCN1CCOCC1)Cc1cccs1,-4%,10µM*,18%,-3%,?,-1
C=CCNC(=O)C1CCC(C(=O)NCC=C)CC1 (stereo not drawn),4%,-4%,18%,-10%,-11%,2
CC(C)(C)OC(=O)CC12CCCCC1NC(=O)O2 (stereo not drawn),-8%,9%,3%,0%,11%,-8
Cc1cc(Cl)ccc1NS(=O)(=O)c1c(C)[nH]c(=O)[nH]c1=O,1%,-1%,0%,-3%,-4%,11
CCCCOC(=O)c1ccc(NC(C)=O)cc1,?,2%,0%,-2%,14%,-2
COC(=O)c1sc2ccccc2c1NC(=O)c1ccc(S(=O)(=O)N2CCCC(C)C2)cc1 (stereo not drawn),7%,-12%,8%,-8%,-8%,-6
N#Cc1nc(-c2ccc(OCc3ccccc3Cl)cc2)oc1N1CCC(C(N)=O)CC1,nt,nt,nt,nt,nt,-7
Nc1ncnc2sc3c(c12)CCNC3,-2%,0%,7%,-26%,3%,1
Cc1c(C(=O)OCC(=O)Nc2ccccc2OC(F)F)cccc1[N+](=O)[O-],-18%,19%,-1%,-18%,1%,-3
CSc1nnc(NC(=O)C23CC4CC(CC(C4)C2)C3)s1,8%,18µM*,16%,-17%,?,5
S=C(S)O[C@@H]1C[C@@H]2C[C@H]1[C@@H]1CCC[C@H]21,nt,0.56µM*,nt,nt,1µM*,nt
C=CCn1c(SCN2C(=O)c3ccccc3C2=O)nc2ccc(Cl)cc2c1=O,7%,8.9µM*,4%,-8%,7.9µM*,1
Cc1ccc(-c2csc3n[nH]c(=S)n23)cc1,1%,2.5µM*,1%,3%,8.9µM*,43
Cc1cc(C(=O)N/N=C2\CC(=O)c3ccccc32)c(C)n1-c1ccc(F)cc1,1%,13%,0%,16µM*,-11%,0
CC1CCCN(C(=O)CN2C(=O)NC(C)(c3ccc4ccccc4c3)C2=O)C1 (stereo not drawn),-12%,nt,-27%,-2%,nt,-2
Cc1ccnc(NC(c2ccsc2)c2ccc3ccc(C)nc3c2O)c1 (stereo not drawn),?,5µM*,?,?,?,-16
CCOC(=O)C(Cc1ccc(O)cc1)Nc1nc2ccccc2o1 (stereo not drawn),nt,nt,3%,-4%,nt,13
Cc1ccc(N2C(=O)[C@@H]3[C@H](C2=O)C2CCCN2[C@@H]3C(=O)c2ccccc2)cc1 (stereo partly drawn),?,6.3µM*,?,?,?,-4

# Compound activity from PubChem BioAssay.
